The full list was thinned out, with the strongest signals kept by preference.
How the values were obtained:
Experiment in all cases: glycan array binding signal (z-score within array); higher = stronger binding
Details in all cases: glycan notation: IUPAC condensed, linker removed
[1] = molecular target: Fuc(a1-2)Gal(b1-3)GalNAc(b1-4)[Neu5Ac(a2-3)]Gal(b1-4)Glc
How it was run: (§1)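 Negative Z-scores can be read as non-binding. The Z-score is calculated within each array and then averaged across arrays of one protein sequence at different concentrations or buffers and across linkers. Arrays, 3228 in all, were curated from the Consortium for Functional Glycomics database and kept only where the protein sequence was available.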

[2] = molecular target: Fuc(a1-2)Gal(b1-3)GlcNAc6S
How it was run: as §1

[3] = molecular target: Fuc(a1-2)Gal(b1-3)[Fuc(a1-4)]GlcNAc(b1-2)Man(a1-3)[Fuc(a1-2)Gal(b1-3)[Fuc(a1-4)]GlcNAc(b1-2)Man(a1-3)]Man(b1-4)GlcNAc(b1-4)GlcNAc
How it was run: as §1

[4] = molecular target: Fuc(a1-2)Gal(b1-4)Glc6S
How it was run: as §1

[5] = molecular target: Fuc(a1-2)Gal(b1-4)GlcNAc(b1-2)[Fuc(a1-2)Gal(b1-4)GlcNAc(b1-4)]Man(a1-3)[Fuc(a1-2)Gal(b1-4)GlcNAc(b1-2)Man(a1-6)]Man(b1-4)GlcNAc(b1-4)GlcNAc
How it was run: as §1

[6] = molecular target: Fuc(a1-2)GlcNAc
How it was run: as §1

[7] = molecular target: Fuc(a1-2)[Gal(a1-3)]Gal(b1-3)GalNAc(b1-3)Gal(a1-4)Gal(b1-4)Glc
How it was run: as §1

[8] = molecular target: Fuc(a1-2)[Gal(a1-3)]Gal(b1-3)GlcNAc(b1-3)GalNAc
How it was run: as §1

[9] = molecular target: Fuc(a1-2)[Gal(a1-3)]Gal(b1-4)[Fuc(a1-3)]GlcNAc
How it was run: as §1

[10] = molecular target: Fuc(a1-2)[GalNAc(a1-3)]Gal(b1-4)[Fuc(a1-3)]GlcNAc(b1-3)GalNAc
How it was run: as §1

[11] = molecular target: Fuc(a1-2)[GalNAc(a1-4)]Gal(b1-4)GlcNAc
How it was run: as §1

[12] = molecular target: Fuc(a1-3)[Gal(b1-4)]GlcNAc(b1-3)Gal(b1-3)[Fuc(a1-4)]GlcNAc
How it was run: as §1

[13] = molecular target: Fuc(a1-3)[GalNAc(b1-4)]GlcNAc
How it was run: as §1

[14] = molecular target: Gal(a1-3)Gal(b1-3)Glc
How it was run: as §1

[15] = molecular target: Gal(a1-3)Gal(b1-4)GlcNAc(b1-2)Man(a1-3)[Gal(a1-3)Gal(b1-4)GlcNAc(b1-2)Man(a1-6)]Man(b1-4)GlcNAc(b1-4)GlcNAc
How it was run: as §1

[16] = molecular target: Gal(a1-3)GlcNAc
How it was run: as §1

[17] = molecular target: Gal(b1-3)GalNAc(a1-3)[Fuc(a1-2)]Gal(b1-4)Glc
How it was run: as §1

[18] = molecular target: Gal(b1-3)GalNAc(a1-3)[Fuc(a1-2)]Gal(b1-4)GlcNAc
How it was run: as §1

[19] = molecular target: Gal(b1-3)GlcNAc(a1-6)Gal(b1-4)GlcNAc
How it was run: as §1

[20] = molecular target: Gal(b1-3)GlcNAc(b1-3)Gal(b1-4)GlcNAc
How it was run: as §1

[21] = molecular target: Gal(b1-3)[Neu5Ac(a2-6)]GlcNAc(b1-4)Gal(b1-4)Glc
How it was run: as §1

[22] = molecular target: Gal(b1-4)GlcNAc
How it was run: as §1

[23] = molecular target: Gal(b1-4)GlcNAc(b1-2)[Gal(b1-4)GlcNAc(b1-4)]Man(a1-3)[Gal(b1-4)GlcNAc(b1-2)[Gal(b1-4)GlcNAc(b1-6)]Man(a1-6)]Man(b1-4)GlcNAc(b1-4)GlcNAc
How it was run: as §1

[24] = molecular target: Gal(b1-4)GlcNAc(b1-2)[Gal(b1-4)GlcNAc(b1-6)]Man(a1-6)[Gal(b1-4)GlcNAc(b1-2)Man(a1-3)]Man(b1-4)GlcNAc(b1-4)[Fuc(a1-6)]GlcNAc
How it was run: as §1

[25] = molecular target: Gal(b1-4)GlcNAc(b1-2)[Gal(b1-4)GlcNAc(b1-6)]Man(a1-6)[GlcNAc(b1-4)][Gal(b1-4)GlcNAc(b1-2)Man(a1-3)]Man(b1-4)GlcNAc(b1-4)GlcNAc
How it was run: as §1

[26] = molecular target: Gal3S(b1-4)[Fuc(a1-3)]Glc6S
How it was run: as §1

[27] = molecular target: GalNAc(b1-3)Gal(a1-4)Gal(b1-4)GlcNAc(b1-3)Gal(b1-4)Glc
How it was run: as §1

[28] = molecular target: GalNAc3S(b1-4)[Fuc(a1-3)]GlcNAc
How it was run: as §1

[29] = molecular target: GalNAc4S6S(b1-4)GlcNAc
How it was run: as §1

[30] = molecular target: Glc(a1-6)Glc(a1-6)Glc(a1-6)Glc
How it was run: as §1

B1: XL-35 (Xenopus laevis) (protein)
chain: MLVHILLLLVTGGLSQSCDPVVIVASKNMVKQLDCDKFRNCKEIKDSNEEAQDGIYTLTSPDGISYQTFCDMTTNGGGWTLVASVHENNMAGKCTIGDRWSSQQGNRADYPEGDGNWANYNTFGSAGGATSDDYKNPGYYDIEAYNLGVWHVPNKTPLSVWRNSSLQRYRTTDGILFKHGGNLFSLYRIYPVKYGIGSCSKDSGPTVPVVYDLGSANLTASFYSPGFRSQFTPGYIQFRPINTEKAALALCPGMKMESCNVEHVCIGGGGYFPEADPRQCGDFAAYDFNGYGTKKFNSAGIEITEAAVLLFYL
For B1, the “glycan array binding signal (z-score)” value [1] was -0.108, the “glycan array binding signal (z-score)” value [2] was -0.184 and the “glycan array binding signal (z-score)” value [3] was -0.215. The “glycan array binding signal (z-score)” value [4] was 0.014, the “glycan array binding signal (z-score)” value [5] was 0.358 and the “glycan array binding signal (z-score)” value [6] was -0.021. For the same binder, the “glycan array binding signal (z-score)” value [7] was -0.322, the “glycan array binding signal (z-score)” value [8] was -0.477 and the “glycan array binding signal (z-score)” value [9] was -0.202. The “glycan array binding signal (z-score)” value [10] was 20.3, the “glycan array binding signal (z-score)” value [11] was -0.131 and the “glycan array binding signal (z-score)” value [12] was -0.053. The “glycan array binding signal (z-score)” value [13] was 6.12, the “glycan array binding signal (z-score)” value [14] was 2.36 and the “glycan array binding signal (z-score)” value [15] was 0.152. For the same binder, the “glycan array binding signal (z-score)” value [16] was 15.9, the “glycan array binding signal (z-score)” value [17] was -0.227 and the “glycan array binding signal (z-score)” value [18] was -0.337. For the same binder, the “glycan array binding signal (z-score)” value [19] was -0.171, the “glycan array binding signal (z-score)” value [20] was -0.474 and the “glycan array binding signal (z-score)” value [21] was 0.794. For the same binder, the “glycan array binding signal (z-score)” value [22] was -0.066, the “glycan array binding signal (z-score)” value [23] was 0.777 and the “glycan array binding signal (z-score)” value [24] was 0.078. For the same binder, the “glycan array binding signal (z-score)” value [25] was -0.452, the “glycan array binding signal (z-score)” value [26] was 0.818 and the “glycan array binding signal (z-score)” value [27] was -0.027. The “glycan array binding signal (z-score)” value [28] was -0.078, the “glycan array binding signal (z-score)” value [29] was 0.078 and the “glycan array binding signal (z-score)” value [30] was 0.158.
